From the supplement of paper PMC6411743 come the findings set out here.

Compound in this assay: Nc1nc2c(ncn2[C@@H]2O[C@H](COP(=O)(O)OP(=O)(O)OP(=O)(O)O)[C@@H](O)[C@H]2O)c(=O)[nH]1 [guanosine triphosphate]
As to the kind of experiment: NP40-soluble protein abundance relative to vehicle (solubility fold change) (ratio); higher = more soluble protein in presence of GTP. The protocol: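 Solubility proteome profiling in Jurkat crude lysate. Lysate was treated with Mg-GTP (0.1-10 mM) for 10 min at room temperature and 3 min at 37 °C, then solubilised with 0.8% NP40 and benzonase, followed by ultracentrifugation. Proteins were quantified by TMT10 LC-MS/MS; the value is the NP40-soluble abundance relative to the NP40-processed vehicle, from 3 independent experiments.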

± gives the standard deviation of the averaged measurements. The full data set covers some 5,400 targets. This sample favours those with the largest changes.

Sequence of UniProt P25705 (P25705 whole entry): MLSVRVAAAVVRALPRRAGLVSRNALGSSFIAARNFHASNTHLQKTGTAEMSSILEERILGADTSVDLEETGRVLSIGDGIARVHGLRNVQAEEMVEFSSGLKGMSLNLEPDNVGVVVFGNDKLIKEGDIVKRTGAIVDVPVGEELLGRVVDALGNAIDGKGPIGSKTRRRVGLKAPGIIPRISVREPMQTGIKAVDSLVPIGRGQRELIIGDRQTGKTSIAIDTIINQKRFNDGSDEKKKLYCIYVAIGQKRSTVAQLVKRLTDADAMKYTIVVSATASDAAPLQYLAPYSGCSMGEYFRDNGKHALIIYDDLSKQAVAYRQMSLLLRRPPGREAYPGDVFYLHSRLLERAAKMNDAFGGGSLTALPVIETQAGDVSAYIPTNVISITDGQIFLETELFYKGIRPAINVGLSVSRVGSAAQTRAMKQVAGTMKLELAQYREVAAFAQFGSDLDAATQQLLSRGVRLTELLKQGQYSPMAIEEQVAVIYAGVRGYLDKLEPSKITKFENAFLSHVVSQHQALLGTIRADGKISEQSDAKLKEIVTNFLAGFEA
Sequence of UniProt Q9HAH7 (Q9HAH7 whole entry, one chain of several): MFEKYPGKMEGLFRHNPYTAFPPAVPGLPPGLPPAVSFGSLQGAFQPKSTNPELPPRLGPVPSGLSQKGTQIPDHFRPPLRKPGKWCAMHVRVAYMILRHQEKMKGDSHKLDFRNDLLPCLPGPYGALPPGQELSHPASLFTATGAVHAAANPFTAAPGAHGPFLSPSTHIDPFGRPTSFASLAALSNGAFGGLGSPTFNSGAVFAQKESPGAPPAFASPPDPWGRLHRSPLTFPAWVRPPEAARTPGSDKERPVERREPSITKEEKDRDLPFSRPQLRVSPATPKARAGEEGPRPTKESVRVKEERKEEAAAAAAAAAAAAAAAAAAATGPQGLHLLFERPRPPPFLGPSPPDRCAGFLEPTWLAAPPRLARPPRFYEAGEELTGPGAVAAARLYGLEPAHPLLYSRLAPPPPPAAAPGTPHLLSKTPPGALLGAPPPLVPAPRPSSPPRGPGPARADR
Sequence of UniProt O60281 (O60281 whole entry, one chain of several): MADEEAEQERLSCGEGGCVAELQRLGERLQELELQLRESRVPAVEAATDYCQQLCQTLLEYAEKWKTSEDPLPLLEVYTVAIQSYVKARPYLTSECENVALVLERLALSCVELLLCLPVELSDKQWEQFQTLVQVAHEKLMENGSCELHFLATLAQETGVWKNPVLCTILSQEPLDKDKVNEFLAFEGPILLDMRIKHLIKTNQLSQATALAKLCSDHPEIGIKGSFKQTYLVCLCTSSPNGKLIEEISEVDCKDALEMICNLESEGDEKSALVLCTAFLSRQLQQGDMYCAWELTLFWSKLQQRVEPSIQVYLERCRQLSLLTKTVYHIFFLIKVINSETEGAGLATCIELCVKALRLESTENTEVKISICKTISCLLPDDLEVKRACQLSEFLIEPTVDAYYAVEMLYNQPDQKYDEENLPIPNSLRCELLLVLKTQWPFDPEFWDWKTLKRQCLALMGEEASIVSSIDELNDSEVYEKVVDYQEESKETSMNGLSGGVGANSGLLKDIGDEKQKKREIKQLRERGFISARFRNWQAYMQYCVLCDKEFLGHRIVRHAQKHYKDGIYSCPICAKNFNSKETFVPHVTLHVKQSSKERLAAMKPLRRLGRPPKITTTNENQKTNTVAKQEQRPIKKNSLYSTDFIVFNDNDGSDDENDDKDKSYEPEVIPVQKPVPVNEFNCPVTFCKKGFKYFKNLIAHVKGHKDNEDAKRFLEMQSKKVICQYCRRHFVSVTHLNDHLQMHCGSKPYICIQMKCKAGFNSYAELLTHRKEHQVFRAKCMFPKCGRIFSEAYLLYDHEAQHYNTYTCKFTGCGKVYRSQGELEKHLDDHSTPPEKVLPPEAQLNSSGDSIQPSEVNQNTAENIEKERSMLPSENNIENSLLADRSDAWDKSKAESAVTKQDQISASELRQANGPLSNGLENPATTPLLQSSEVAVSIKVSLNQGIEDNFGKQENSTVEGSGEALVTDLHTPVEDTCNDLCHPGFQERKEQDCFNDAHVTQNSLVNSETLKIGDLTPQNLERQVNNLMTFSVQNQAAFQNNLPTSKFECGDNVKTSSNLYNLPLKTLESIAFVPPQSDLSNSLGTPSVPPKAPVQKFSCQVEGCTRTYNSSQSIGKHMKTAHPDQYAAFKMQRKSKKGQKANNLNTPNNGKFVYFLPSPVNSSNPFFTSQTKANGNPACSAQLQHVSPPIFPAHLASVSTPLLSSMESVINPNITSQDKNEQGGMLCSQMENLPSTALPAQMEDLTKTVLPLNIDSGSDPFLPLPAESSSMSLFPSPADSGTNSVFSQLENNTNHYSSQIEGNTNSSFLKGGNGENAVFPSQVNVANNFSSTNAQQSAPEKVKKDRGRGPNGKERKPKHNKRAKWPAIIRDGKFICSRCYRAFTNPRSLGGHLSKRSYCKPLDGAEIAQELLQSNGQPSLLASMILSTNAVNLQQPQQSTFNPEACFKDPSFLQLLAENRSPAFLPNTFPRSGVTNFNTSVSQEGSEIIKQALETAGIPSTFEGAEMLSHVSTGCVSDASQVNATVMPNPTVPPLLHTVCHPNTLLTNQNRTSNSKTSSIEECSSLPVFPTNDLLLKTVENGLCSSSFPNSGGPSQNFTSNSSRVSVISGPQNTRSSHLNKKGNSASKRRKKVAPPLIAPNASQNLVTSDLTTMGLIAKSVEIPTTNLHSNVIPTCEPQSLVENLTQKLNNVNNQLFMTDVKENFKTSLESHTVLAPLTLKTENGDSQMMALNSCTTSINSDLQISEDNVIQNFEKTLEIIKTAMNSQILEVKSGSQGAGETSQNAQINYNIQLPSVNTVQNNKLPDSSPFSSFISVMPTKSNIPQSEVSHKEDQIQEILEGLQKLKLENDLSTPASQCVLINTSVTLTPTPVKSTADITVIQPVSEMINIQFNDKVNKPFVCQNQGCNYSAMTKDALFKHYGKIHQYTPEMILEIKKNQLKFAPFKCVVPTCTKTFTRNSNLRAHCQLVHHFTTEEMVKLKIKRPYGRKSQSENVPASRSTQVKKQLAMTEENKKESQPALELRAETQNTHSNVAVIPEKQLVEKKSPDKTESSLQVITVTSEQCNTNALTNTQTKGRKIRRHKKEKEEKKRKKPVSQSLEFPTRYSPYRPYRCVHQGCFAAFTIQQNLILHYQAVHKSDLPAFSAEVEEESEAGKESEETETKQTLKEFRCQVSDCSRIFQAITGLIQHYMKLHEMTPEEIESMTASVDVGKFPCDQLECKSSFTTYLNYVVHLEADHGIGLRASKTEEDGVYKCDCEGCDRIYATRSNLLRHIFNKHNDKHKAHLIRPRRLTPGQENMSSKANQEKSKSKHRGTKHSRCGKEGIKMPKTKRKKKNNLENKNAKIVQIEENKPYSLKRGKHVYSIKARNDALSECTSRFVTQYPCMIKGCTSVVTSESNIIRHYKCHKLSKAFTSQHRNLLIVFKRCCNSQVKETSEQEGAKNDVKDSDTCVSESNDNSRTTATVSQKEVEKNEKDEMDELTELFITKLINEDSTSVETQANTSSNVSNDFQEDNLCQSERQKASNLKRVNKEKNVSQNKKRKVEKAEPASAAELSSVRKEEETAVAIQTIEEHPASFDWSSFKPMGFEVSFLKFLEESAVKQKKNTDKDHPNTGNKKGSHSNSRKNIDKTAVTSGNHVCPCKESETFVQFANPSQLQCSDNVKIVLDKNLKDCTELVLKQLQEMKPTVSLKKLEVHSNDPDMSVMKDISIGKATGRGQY
Sequence of UniProt P06239 (P06239 whole entry, looked up): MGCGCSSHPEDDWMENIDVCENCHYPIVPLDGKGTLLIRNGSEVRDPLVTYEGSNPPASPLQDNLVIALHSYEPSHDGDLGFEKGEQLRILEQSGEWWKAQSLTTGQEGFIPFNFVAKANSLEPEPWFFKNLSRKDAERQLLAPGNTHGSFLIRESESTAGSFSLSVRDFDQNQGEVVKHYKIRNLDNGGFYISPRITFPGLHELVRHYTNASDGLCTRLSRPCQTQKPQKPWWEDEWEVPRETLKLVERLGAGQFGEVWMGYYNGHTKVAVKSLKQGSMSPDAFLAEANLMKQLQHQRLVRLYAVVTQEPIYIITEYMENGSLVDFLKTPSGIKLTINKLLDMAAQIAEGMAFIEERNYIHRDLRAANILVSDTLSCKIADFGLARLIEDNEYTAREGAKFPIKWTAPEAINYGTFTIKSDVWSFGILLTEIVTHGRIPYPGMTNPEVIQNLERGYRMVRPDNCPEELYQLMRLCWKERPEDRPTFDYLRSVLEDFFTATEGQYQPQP
Sequence of UniProt P10412 (P10412 whole entry): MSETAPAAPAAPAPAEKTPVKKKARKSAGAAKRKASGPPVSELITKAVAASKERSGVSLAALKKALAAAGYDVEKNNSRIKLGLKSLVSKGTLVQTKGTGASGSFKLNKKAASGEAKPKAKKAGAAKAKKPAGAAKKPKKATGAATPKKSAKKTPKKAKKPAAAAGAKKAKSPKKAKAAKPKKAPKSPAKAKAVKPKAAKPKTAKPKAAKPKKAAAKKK

On to UniProt P25705|P25705-2, for which the NP40-soluble protein abundance is, setting by setting: (concentration: 0.1mM) 0.981 ± 0.022; (concentration: 0.5mM) 1.04 ± 0.057; (concentration: 1mM) 0.998 ± 0.062; (concentration: 2mM) 1.01 ± 0.087; (concentration: 4mM) 0.986 ± 0.088; (concentration: 6mM) 1.03 ± 0.11. In addition, the NP40-soluble protein abundance is 1.01 ± 0.11 (concentration: 8mM) and 0.995 ± 0.098 (concentration: 10mM).

On to J3KNZ9 (UniProt Q9HAH7), for which the NP40-soluble protein abundance is 1.01 ± 0.12 (concentration: 0.1mM); 0.933 ± 0.095 (concentration: 0.5mM); 0.978 ± 0.056 (concentration: 1mM); 0.984 ± 0.061 (concentration: 2mM); 0.971 ± 0.051 (concentration: 4mM); 1.01 ± 0.05 (concentration: 6mM). Further, the NP40-soluble protein abundance reads like this: (concentration: 8mM) 1.02 ± 0.015; (concentration: 10mM) 1.01 ± 0.061.

As to UniProt P06239|P06239-3, the NP40-soluble protein abundance runs as follows: (concentration: 0.1mM) 1.013 ± 0.0087; (concentration: 0.5mM) 1.04 ± 0.034; (concentration: 1mM) 0.994 ± 0.022; (concentration: 2mM) 1 ± 0.032; (concentration: 4mM) 1 ± 0.023; (concentration: 6mM) 0.963 ± 0.015. Also, the NP40-soluble protein abundance by setting is: (concentration: 8mM) 0.929 ± 0.026; (concentration: 10mM) 0.919 ± 0.039.

Turning to HIST1H1E (UniProt P10412), the NP40-soluble protein abundance (concentration: 0.1mM) was found to be 1.02 ± 0.12; the NP40-soluble protein abundance (concentration: 0.5mM) was found to be 1.05 ± 0.1; the NP40-soluble protein abundance (concentration: 1mM) was 1.13 ± 0.15; the NP40-soluble protein abundance (concentration: 2mM) was 1.24 ± 0.11; the NP40-soluble protein abundance (concentration: 4mM) came to 1.26 ± 0.055; the NP40-soluble protein abundance (concentration: 6mM) was 1.38 ± 0.064. For the same target, the NP40-soluble protein abundance is, setting by setting: (concentration: 8mM) 1.28 ± 0.18; (concentration: 10mM) 2.05 ± 0.41.

Take J3KNV1|O60281|O60281-2 (UniProt O60281): the NP40-soluble protein abundance reads like this: (concentration: 0.1mM) 1.06 ± 0.041; (concentration: 0.5mM) 1.05 ± 0.095; (concentration: 1mM) 1.12 ± 0.066; (concentration: 2mM) 1.09 ± 0.13; (concentration: 4mM) 1.02 ± 0.051; (concentration: 6mM) 1.04 ± 0.15. The NP40-soluble protein abundance is, setting by setting: (concentration: 8mM) 1.07 ± 0.057; (concentration: 10mM) 1.05 ± 0.036.
